Key:
[1] = target: ALK tyrosine kinase receptor (Homo sapiens) (UniProt Q9UM73); conditions: at 10 µM
[2] = target: T1, AMP-activated protein kinase (AMPK) alpha-1/beta-1/gamma-1 (Homo sapiens) (UniProt P54619+Q9Y478+Q13131); conditions: at 1 µM
[3] = target: T1, AMP-activated protein kinase (AMPK) alpha-1/beta-1/gamma-1 (Homo sapiens); conditions: at 10 µM
[4] = target: T2, AMP-activated protein kinase, AMPK (Homo sapiens) (UniProt P54646+O43741+P54619+Q9UGJ0+Q9Y478+Q13131+Q9UGI9); conditions: at 1 µM
[5] = target: T2, AMP-activated protein kinase, AMPK (Homo sapiens); conditions: at 10 µM
[6] = target: T3, Mitogen-activated protein kinase kinase kinase 5 (Homo sapiens) (UniProt Q99683); conditions: at 1 µM
T3 sequence (whole entry): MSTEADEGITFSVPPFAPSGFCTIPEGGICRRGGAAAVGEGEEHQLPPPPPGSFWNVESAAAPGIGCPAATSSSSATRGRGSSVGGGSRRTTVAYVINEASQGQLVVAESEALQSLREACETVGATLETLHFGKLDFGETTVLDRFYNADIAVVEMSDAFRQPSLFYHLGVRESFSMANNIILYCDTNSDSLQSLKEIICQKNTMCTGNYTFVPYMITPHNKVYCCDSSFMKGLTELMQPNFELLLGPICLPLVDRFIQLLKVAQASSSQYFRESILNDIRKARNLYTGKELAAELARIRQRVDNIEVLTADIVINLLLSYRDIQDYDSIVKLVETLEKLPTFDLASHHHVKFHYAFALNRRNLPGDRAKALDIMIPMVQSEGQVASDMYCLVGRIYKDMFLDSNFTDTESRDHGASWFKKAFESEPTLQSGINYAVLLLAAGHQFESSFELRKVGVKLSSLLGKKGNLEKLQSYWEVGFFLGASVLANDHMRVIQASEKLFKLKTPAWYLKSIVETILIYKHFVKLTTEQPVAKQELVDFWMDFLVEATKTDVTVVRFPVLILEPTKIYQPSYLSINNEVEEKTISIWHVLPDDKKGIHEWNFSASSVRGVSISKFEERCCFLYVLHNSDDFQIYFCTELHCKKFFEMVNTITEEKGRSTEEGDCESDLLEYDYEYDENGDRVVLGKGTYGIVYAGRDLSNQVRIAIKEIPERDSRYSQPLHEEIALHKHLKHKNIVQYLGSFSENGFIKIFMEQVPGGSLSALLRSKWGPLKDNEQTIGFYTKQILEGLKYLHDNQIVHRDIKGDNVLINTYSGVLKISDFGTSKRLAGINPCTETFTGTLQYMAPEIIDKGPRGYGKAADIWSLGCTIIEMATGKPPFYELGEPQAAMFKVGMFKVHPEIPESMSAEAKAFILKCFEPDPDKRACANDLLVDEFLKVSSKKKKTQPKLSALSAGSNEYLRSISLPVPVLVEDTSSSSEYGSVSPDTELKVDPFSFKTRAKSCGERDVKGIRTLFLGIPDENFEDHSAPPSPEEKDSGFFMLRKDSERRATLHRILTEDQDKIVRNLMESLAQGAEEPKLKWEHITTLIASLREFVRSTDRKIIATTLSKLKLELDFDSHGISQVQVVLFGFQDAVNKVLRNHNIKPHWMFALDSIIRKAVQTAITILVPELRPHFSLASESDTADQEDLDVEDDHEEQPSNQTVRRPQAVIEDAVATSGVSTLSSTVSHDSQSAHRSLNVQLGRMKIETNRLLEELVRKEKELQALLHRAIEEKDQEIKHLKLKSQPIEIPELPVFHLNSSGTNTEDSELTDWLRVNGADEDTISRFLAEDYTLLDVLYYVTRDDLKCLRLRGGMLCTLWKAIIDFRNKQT

[7] = target: Platelet-derived growth factor receptor alpha (Homo sapiens) (UniProt P16234); conditions: at 1 µM
[8] = target: Platelet-derived growth factor receptor alpha (Homo sapiens) (UniProt P16234); conditions: at 10 µM
[9] = target: cAMP-dependent protein kinase catalytic subunit alpha (Homo sapiens) (UniProt P17612); conditions: at 1 µM
[10] = target: cAMP-dependent protein kinase catalytic subunit alpha (Homo sapiens) (UniProt P17612); conditions: at 10 µM
[11] = target: RAC-gamma serine/threonine-protein kinase (Homo sapiens) (UniProt Q9Y243); conditions: at 1 µM
Chain of RAC-gamma serine/threonine-protein kinase (Homo sapiens) (Q9Y243 whole entry): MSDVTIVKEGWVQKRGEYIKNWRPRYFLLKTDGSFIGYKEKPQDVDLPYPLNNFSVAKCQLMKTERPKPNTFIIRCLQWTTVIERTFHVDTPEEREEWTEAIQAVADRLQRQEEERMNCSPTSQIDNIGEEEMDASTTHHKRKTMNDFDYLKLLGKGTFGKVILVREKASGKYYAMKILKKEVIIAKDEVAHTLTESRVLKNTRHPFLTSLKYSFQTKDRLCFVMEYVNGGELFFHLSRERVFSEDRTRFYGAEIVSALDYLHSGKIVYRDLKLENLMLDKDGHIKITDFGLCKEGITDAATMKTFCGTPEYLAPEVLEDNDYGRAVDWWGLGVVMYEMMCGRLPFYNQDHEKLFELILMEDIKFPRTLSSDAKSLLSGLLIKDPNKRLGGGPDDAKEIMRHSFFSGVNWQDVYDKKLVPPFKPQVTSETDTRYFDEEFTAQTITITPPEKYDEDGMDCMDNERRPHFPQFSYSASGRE

[12] = target: RAC-gamma serine/threonine-protein kinase (Homo sapiens) (UniProt Q9Y243); conditions: at 10 µM
[13] = target: T4, NUAK family SNF1-like kinase 1 (Homo sapiens) (UniProt O60285); conditions: at 10 µM
T4 sequence (whole entry): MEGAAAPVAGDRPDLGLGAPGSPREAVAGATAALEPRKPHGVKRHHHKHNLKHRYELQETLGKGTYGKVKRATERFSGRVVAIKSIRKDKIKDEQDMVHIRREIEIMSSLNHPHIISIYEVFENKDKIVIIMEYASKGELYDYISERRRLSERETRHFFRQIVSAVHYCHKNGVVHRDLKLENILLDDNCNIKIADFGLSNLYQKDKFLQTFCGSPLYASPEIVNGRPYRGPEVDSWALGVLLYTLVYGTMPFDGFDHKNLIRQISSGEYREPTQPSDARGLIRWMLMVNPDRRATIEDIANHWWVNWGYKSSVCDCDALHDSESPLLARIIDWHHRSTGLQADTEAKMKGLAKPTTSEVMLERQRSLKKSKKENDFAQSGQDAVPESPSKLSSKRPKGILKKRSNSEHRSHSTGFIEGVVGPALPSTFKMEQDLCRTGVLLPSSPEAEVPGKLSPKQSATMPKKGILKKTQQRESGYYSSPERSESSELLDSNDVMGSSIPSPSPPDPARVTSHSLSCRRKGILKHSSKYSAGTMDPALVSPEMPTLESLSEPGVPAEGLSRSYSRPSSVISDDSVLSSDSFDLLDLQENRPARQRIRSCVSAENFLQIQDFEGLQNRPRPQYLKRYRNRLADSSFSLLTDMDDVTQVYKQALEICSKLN

[14] = target: Platelet-derived growth factor receptor beta (Homo sapiens) (UniProt P09619); conditions: at 1 µM
Chain of Platelet-derived growth factor receptor beta (Homo sapiens) (P09619 whole entry): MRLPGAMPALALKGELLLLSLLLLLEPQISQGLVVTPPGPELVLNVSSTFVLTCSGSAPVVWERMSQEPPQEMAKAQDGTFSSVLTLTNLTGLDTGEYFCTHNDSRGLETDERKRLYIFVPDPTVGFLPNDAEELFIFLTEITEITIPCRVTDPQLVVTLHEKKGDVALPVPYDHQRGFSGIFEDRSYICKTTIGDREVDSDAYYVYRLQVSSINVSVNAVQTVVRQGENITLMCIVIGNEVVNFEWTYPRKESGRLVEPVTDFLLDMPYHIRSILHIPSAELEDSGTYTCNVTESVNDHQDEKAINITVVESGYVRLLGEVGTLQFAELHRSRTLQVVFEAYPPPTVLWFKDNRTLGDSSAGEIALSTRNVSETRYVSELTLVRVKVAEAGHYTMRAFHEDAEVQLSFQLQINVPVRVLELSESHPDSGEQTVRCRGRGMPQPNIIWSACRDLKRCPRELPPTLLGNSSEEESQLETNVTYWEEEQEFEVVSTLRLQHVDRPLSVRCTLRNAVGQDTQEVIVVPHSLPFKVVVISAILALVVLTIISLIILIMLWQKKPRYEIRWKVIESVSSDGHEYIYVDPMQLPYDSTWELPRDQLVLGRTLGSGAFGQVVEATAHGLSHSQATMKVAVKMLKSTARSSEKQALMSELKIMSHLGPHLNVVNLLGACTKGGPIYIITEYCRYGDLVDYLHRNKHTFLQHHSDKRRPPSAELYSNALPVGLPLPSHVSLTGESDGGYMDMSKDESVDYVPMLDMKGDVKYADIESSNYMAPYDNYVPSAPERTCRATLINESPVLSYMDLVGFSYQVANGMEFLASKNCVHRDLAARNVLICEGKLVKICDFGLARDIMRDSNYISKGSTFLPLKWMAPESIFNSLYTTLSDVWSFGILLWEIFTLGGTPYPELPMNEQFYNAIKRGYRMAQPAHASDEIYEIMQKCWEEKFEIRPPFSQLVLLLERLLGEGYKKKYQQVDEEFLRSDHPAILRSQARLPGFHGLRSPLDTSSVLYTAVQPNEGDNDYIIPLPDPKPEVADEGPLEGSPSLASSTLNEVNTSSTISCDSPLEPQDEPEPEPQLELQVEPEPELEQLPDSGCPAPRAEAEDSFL

[15] = target: Platelet-derived growth factor receptor beta (Homo sapiens) (UniProt P09619); conditions: at 10 µM
[16] = target: T5, 3-phosphoinositide-dependent protein kinase 1 (Homo sapiens) (UniProt O15530); conditions: at 1 µM
T5 sequence (whole entry): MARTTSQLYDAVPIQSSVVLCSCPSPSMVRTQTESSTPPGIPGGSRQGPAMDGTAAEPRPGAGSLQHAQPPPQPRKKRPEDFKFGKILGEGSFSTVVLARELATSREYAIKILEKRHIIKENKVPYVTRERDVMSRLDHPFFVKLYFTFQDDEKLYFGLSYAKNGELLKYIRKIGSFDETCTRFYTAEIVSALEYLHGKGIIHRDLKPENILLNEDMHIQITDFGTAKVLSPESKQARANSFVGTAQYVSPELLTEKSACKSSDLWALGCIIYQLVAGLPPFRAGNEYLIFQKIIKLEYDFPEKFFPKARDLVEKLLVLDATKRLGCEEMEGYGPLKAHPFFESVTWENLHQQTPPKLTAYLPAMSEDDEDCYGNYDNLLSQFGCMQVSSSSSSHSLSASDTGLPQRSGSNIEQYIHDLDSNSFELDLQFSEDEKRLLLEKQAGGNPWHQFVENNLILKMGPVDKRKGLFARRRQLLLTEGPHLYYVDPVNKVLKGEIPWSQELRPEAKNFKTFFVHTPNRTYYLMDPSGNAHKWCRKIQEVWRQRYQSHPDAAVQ

[17] = target: T5, 3-phosphoinositide-dependent protein kinase 1 (Homo sapiens); conditions: at 10 µM
[18] = target: T4, NUAK family SNF1-like kinase 1 (Homo sapiens); conditions: at 1 µM
[19] = target: T6, Activin receptor type-1B (Homo sapiens) (UniProt P36896); conditions: at 1 µM
T6 sequence (whole entry): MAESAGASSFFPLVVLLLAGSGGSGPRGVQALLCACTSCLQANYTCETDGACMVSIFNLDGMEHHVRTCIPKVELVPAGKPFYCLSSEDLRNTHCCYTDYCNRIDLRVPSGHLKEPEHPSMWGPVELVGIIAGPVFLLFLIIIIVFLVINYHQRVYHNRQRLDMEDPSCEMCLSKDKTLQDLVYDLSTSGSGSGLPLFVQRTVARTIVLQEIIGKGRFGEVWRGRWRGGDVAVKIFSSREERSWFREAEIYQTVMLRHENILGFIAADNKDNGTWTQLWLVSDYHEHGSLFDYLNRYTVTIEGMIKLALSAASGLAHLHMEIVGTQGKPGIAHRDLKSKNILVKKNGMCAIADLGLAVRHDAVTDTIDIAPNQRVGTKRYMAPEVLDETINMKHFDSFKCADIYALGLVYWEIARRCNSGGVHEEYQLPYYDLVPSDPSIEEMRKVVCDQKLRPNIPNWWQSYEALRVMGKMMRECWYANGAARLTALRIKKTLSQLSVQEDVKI

[20] = target: T6, Activin receptor type-1B (Homo sapiens); conditions: at 10 µM

Chain of ALK tyrosine kinase receptor (Homo sapiens) (Q9UM73 19-1620 limits assumed): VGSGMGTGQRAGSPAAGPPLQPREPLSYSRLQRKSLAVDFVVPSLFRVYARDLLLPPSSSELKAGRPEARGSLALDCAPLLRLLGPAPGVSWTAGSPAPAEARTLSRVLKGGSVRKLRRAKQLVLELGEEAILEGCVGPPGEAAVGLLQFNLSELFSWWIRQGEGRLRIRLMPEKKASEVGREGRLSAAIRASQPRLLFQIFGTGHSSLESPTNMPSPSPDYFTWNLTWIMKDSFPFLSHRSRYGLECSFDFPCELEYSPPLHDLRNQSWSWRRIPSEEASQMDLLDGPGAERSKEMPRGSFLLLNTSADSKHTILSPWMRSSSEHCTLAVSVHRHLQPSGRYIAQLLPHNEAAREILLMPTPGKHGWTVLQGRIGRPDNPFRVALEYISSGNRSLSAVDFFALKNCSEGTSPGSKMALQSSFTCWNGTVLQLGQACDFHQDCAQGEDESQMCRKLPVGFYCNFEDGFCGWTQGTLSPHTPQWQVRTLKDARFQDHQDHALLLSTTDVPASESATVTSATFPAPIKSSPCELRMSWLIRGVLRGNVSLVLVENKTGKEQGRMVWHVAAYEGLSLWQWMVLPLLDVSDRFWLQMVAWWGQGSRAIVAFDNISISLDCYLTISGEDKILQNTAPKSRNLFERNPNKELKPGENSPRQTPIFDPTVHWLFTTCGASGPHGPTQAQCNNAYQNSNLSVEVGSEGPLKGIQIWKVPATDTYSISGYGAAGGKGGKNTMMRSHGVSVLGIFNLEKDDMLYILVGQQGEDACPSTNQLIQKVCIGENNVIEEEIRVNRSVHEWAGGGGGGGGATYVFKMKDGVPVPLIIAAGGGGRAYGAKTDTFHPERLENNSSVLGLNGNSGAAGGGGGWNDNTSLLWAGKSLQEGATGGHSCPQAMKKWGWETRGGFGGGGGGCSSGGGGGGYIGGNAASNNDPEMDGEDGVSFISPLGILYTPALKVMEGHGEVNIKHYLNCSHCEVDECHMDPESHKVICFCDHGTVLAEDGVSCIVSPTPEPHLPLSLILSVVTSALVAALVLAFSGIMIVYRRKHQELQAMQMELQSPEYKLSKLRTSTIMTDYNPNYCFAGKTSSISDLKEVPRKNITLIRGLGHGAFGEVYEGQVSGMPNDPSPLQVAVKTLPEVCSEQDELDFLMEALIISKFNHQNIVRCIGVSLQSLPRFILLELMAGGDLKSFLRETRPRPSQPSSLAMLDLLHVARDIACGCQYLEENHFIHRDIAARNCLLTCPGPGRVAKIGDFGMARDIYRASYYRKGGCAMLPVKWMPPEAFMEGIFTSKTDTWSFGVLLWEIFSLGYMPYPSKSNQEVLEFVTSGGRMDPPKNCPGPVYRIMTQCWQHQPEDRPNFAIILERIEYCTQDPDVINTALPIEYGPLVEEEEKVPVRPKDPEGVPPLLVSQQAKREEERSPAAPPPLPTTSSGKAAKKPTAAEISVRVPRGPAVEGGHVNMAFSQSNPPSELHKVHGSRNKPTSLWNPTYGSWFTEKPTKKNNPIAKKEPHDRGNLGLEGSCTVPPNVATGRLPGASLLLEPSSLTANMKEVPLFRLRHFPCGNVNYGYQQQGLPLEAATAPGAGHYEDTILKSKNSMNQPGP
T1 sequence (P54619 whole entry): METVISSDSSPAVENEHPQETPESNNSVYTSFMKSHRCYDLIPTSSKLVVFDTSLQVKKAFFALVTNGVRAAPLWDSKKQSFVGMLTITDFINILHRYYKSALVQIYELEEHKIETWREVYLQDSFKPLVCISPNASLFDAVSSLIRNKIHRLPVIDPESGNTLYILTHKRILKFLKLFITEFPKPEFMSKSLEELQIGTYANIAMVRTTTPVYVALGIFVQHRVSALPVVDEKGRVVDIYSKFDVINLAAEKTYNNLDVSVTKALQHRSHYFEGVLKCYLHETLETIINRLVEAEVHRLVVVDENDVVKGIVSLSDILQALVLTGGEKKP
T1 sequence (Q13131 whole entry partner): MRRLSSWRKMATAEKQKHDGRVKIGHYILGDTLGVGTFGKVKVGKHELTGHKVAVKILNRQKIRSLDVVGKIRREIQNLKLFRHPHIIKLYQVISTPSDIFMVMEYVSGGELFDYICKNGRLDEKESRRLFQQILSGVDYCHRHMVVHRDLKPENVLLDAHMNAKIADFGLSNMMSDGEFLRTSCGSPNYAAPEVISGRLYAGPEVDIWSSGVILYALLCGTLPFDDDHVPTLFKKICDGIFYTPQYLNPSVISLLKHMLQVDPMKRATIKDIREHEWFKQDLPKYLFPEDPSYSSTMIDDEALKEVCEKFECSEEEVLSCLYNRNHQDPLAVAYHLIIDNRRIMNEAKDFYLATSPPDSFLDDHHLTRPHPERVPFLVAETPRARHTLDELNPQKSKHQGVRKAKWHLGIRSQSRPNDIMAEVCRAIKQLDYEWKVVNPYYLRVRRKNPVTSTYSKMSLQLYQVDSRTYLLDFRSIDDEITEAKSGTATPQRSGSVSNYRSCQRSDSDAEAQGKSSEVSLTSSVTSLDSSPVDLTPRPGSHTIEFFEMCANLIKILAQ
T1 sequence (Q9Y478 2-270 partner limits assumed): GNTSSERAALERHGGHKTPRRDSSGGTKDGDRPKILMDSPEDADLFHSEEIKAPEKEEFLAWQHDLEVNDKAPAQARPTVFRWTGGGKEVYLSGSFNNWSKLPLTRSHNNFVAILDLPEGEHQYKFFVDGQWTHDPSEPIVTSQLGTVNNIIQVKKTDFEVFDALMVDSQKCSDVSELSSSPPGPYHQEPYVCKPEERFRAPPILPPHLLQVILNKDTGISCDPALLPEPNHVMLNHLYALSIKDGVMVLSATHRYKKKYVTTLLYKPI

## Cn1sc(=O)n(Cc2ccccc2)c1=O
[1]
  residual activity: 71%
[2]
  residual activity: 83%
[3]
  residual activity: 82%
[4]
  residual activity: 89%
[5]
  residual activity: 90%
[6]
  residual activity: 81%
[7]
  residual activity: 100%
[8]
  residual activity: 100%
[9]
  residual activity: 91%
[10]
  residual activity: 89%
[11]
  residual activity: 85%
[12]
  residual activity: 84%

## COc1cc2c(cc1OC)-c1n[nH]c(Nc3cccc(F)c3)c1C2
[2]
  residual activity: 80%
[3]
  residual activity: 65%
[5]
  residual activity: 69%
[13]
  residual activity: 68%
[6]
  residual activity: 74%
[7]
  residual activity: 2%
[8]
  residual activity: 1%
[14]
  residual activity: 11%
[15]
  residual activity: 1%
[16]
  residual activity: 104%
[17]
  residual activity: 106%
[10]
  residual activity: 98%
[12]
  residual activity: 109%

## O=C1Nc2ccccc2/C1=C\c1c(Cl)[nH]c2ccccc12
[1]
  residual activity: 49%
[5]
  residual activity: 58%
[13]
  residual activity: 46%
[17]
  residual activity: 85%

## Nc1n[nH]c2nc3ccccc3nc12
[1]
  residual activity: 51%
[2]
  residual activity: 86%
[3]
  residual activity: 83%
[4]
  residual activity: 88%
[5]
  residual activity: 86%
[18]
  residual activity: 87%
[13]
  residual activity: 40%
[17]
  residual activity: 85%
[11]
  residual activity: 87%
[12]
  residual activity: 93%

## O=C(Nc1ccc(Cl)cc1)c1ccccc1NCc1ccncc1
[19]
  residual activity: 130%
[20]
  residual activity: 72%
[3]
  residual activity: 78%
[5]
  residual activity: 72%
[7]
  residual activity: 39%
[8]
  residual activity: 7%
[14]
  residual activity: 46%
[15]
  residual activity: 4%

## NC(=O)c1cccc(-c2cc(Nc3ccc(OC(F)(F)F)cc3)ncn2)c1
[2]
  residual activity: 99%
[3]
  residual activity: 93%
[5]
  residual activity: 83%
[13]
  residual activity: 90%
[6]
  residual activity: 90%

## CC(C)(C)c1nc2c3ccc(F)cc3c3c(=O)[nH]ccc3c2[nH]1
[1]
  residual activity: 11%
[2]
  residual activity: 33%
[3]
  residual activity: 31%
[4]
  residual activity: 20%
[5]
  residual activity: 23%
[18]
  residual activity: 8%
[13]
  residual activity: 9%
[6]
  residual activity: 81%
[7]
  residual activity: 102%
[16]
  residual activity: 3%
[17]
  residual activity: 1%
[11]
  residual activity: 60%
[12]
  residual activity: 63%

## c1ccc(-c2cnc(Nc3ccc(OCCN4CCCC4)cc3)s2)cc1
[19]
  residual activity: 131%
[20]
  residual activity: 115%
[4]
  residual activity: 81%
[5]
  residual activity: 28%
[18]
  residual activity: 74%
[13]
  residual activity: 27%
[7]
  residual activity: 7%
[8]
  residual activity: 1%
[14]
  residual activity: 3%
[15]
  residual activity: 0%
[16]
  residual activity: 113%
[17]
  residual activity: 114%
[9]
  residual activity: 78%
[10]
  residual activity: 133%

## Oc1cccc(-c2nc(N3CCOCC3)c3oc4ncccc4c3n2)c1
[19]
  residual activity: 148%
[20]
  residual activity: 92%
[18]
  residual activity: 98%
[13]
  residual activity: 99%
[7]
  residual activity: 127%
[15]
  residual activity: 98%
[9]
  residual activity: 95%
[10]
  residual activity: 85%
[11]
  residual activity: 95%
[12]
  residual activity: 95%

From ChEMBL document CHEMBL2218924, “A broad activity screen in support of a chemogenomic map for kinase signalling research and drug discovery” (Biochem J, 2013)
